Only some compounds are listed: those with a hit (about 6.6% of all), similar ones and a draw of the others.
KB-V1 MDR tox – qHTS assay for MDR1-selective chemotherapeutics: Primary screen using the drug-selected MDR subline cells KB-V1; KB-V1 MDR cells viability, CellTiter-Glo, 72 h; Potency, µM (top dose mostly 46.1 µM), usual class: cytotoxic; hit rate 3.4% among 400,000; AID 1347076, 2019; also: % is scaled to controls: 0 for no effect and ±100 for the full control effect; nearly all actives have a fitted effect of over 60% in size
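Compound-treated KB-V1 multidrug-resistant cells, 72 h, 37 degrees C; viability by CellTiter-Glo. Fitted qHTS curves give the values.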
HepG2 viability – qHTS for Inhibitors of TGF-b: Cytotox Counterscreen | hit rate 0.76% among 410,000 | HepG2 CAGA-GFP viability, ATP luminescence, 18 h | AID 588856, 2011 | Potency, µM (highest dose often 46.1 µM), for inactives: top-dose activity change, negative = cytotoxicity, hits mostly cytotoxic
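HepG2 CAGA-GFP cells (1000/well, DMEM with 1% FBS) received compound, then TGF-beta at 500 pg/mL final, and were incubated 18 hours at 37 degrees C. Viability was read by CellTiter-Glo luminescence. Media-only wells were set as complete cell-killing and DMSO as no toxicity.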
KB-3-1 tox – qHTS assay for MDR1-selective chemotherapeutics: Primary screen using the parental adenocarcinoma cell KB-3-1; KB-3-1 viability, CellTiter-Glo ATP luminescence, 72 h; Potency, µM (doses to about 46.1 µM), usual class: cytotoxic; hit rate 1.4% among 400,000; AID 1347075, 2019; also: % is scaled to controls: 0 for no effect and ±100 for the full control effect; nearly all actives have a fitted effect of over 60% in size
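Multi-concentration cytotoxicity screen in KB-3-1 cells grown in DMEM lacking phenol red with 10% FBS. After 72 h at 37 °C with compound, ATP-dependent luminescence was recorded.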
HT1080 IDH1KD tx – qHTS for induction of synthetic lethality in tumor cells producing 2HG: qHTS for the HT-1080-IDH1KD cell line; HT-1080 IDH1 knockdown viability, ATP luminescence, 48 h; Potency, µM (series often up to 46.1 µM), inactives show at the top dose activity, negative = toxicity, actives largely listed as cytotoxic; hit rate 2% among 360,000;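 also: 0% = DMSO wells and -100% = cell-free medium wells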
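Knockdown cells (IDH1KD HT-1080) received compounds 2 h after plating at 750 cells/well and were kept 48 h at 37 °C in 5% FBS RPMI. A CellTiter-Glo luminescence read gave % activity for curve fitting.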
HT1080NT lethal – qHTS for induction of synthetic lethality in tumor cells producing 2HG: qHTS for the HT-1080-NT fibrosarcoma cell line; AID 686970, 2013; Potency, µM (highest dose often 46.1 µM), without a hit: at the top dose activity, negative = less viability, actives largely listed as cytotoxic; hit rate 1.6% among 360,000; HT-1080-NT fibrosarcoma viability, CellTiter-Glo ATP luminescence, 48 h;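 also: NT is the 2HG producing partner of a matched IDH1 knockdown line; 0% = DMSO-treated cells and -100% = media-only wells without cells; nearly all actives have a fitted effect of over 55% in size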
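Read-out is CellTiter-Glo luminescence after 10 minutes at room temperature, following 48 hours' compound treatment of HT-1080-NT cells (750 cells/well, RPMI, 5% FBS, 37 degrees C).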
TGFb SMAD3 inh – qHTS for Inhibitors of TGF-b. hit rate 1.2% among 410,000. HepG2 CAGA-GFP TGF-b/SMAD3 reporter, GFP fluorescence, 18 h; TGF-beta stimulated, 500 pg/mL final. Potency, µM (top dose mostly 46.1 µM), inactives show top-dose activity, negative = inhibition, hits mostly inhibitors; also: % is scaled to controls: 0 for no effect and ±100 for the full control effect; nearly all actives have a fitted effect of over 65% in size
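Per well, imaged GFP fluorescence of HEPG2 CAGA-GFP cells gives the signal; cells get compound, then TGF-beta (500 pg/mL final), 18 h at 37 degrees C; %Activity versus -TGF-beta and +DMSO controls.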
Starred values were filed as active, the others as inactive; i = inactive; ? = inconclusive; nt = no result given; ! = repeats disagree; [ ] = dose if it differs, or a comment. Calls follow the shape of the dose curve; as a rule, active = well fitted curve in the direction sought with a large enough effect; inconclusive = small, poorly fitted or top-dose-only effect, or another doubt; inactive = no such curve, though single readings can be large; an effect the other way counts as inactive or inconclusive. Potency is read from the fitted curve at half-maximal effect.

SMILES	KB-V1 MDR tox	HepG2 viability	KB-3-1 tox	HT1080 IDH1KD tx	HT1080NT lethal	TGFb SMAD3 inh
COc1ccccc1Nc1c2c(nc3ccc(NC(=O)/C=C/c4cccc(OC)c4OC)cc13)CCCC2	nt	-75%	nt	nt	nt	?
COc1ccc(Cn2c(CCC(=O)NCc3ccco3)nc3cccnc32)cc1	21µM*	-6%	i	3%	-6%	-2%
N#CC1=C(C2CC2)CC(c2ccccc2)C(C#N)=C1N (stereo not drawn)	23µM*	-13%	i	-21%	-1%	-4%
CCOc1ccc(CN(C)c2ccc(S(=O)(=O)N3CCN(C)CC3)cc2[N+](=O)[O-])cc1OC	2.3µM*	-2%	7.3µM*	-26%	-2%	?
Cc1ccc(-c2c(C(=O)N(C)Cc3ccccc3)oc(=O)c3ccccc23)cc1	4.6µM*!	-38%	18µM*!	-8%	-5%	?
N=c1n(Cc2ccccc2)c2ccccc2n1Cc1ccccc1	18µM*	-52%	?	-25%	?	?
CCOC(=O)N1CCN(C(=O)/C(=C/c2cccc3ccccc23)NC(=O)c2ccc(OC)c(OC)c2)CC1	4.6µM*	-17%	i	0%	-2%	?
COc1ccccc1N1CCN(S(=O)(=O)CCNC(=O)c2cc(OC)c(OC)c(OC)c2)CC1	i	-10%	6.5µM*	?	?	-29%
O=C(Nc1ccc(CN2CCCCC2)cc1)Nc1ccc(Br)cc1Cl	?	0%	13µM*	-13%	-10%	26%
COC1CCN(C(=O)c2ccc3oc(Cc4ccc(Cl)cc4)nc3c2)CC1	i	0%	i	0%	-3%	-2%
CC(C)c1cc(CN2C(C)COCC2C)cc(C(C)C)c1O (stereo not drawn)	16µM*	-16%	?	0%	1%	-18%
CSc1nc(Cl)c(Cc2ccc(OC(C)C)cc2)c(N(C)C)n1	i	-32%	i	-3%	0%	-16%
COc1cc(CN2CCN(S(=O)(=O)c3ccc(NC(C)=O)cc3)CC2)cc(OC)c1O	i	0%	i	?	11%	3%
COc1cc(CN(C(=S)NCC(=O)NC2CCCC2)C2CCCC2)cc(OC)c1OC	13µM*	7%	i	-10%	5%	-8%
O=C(OCc1nc2ccc(Cl)cc2n1CCO)c1ccccc1C(=O)c1ccccc1	16µM*	-2%	i	-10%	0%	?
C=Cc1ccc(Cn2c(C)c(C(=O)NCc3ccc4c(c3)OCCO4)sc2=O)cc1	9.2µM*	-4%	?	-14%	-8%	-10%
CCCn1c(NCc2cccc(OC)c2OC)nc2ccccc21	i	-28%	i	-14%	-24%	10%
CCOC(=O)CC(NC(=O)CCc1c(C)nc2c(-c3ccccc3)c(C)nn2c1C)c1ccc(C)cc1 (stereo not drawn)	i	1%	i	nt	nt	10µM*
CCNC(=S)N/N=C/c1cccc(OCc2c(F)cccc2Cl)c1	21µM*	-26%	?	-15%	-16%	?
Cc1cccc(OCCn2c(CCNC(=O)C3CCCCC3)nc3ccccc32)c1	i	-11%	i	nt	nt	-3%
Cn1ncc(Oc2ccc([N+](=O)[O-])cc2)c(Cl)c1=O	i	-5%	i	3%	9%	0%
CCOC(=O)/C(=N\Nc1ccc(Cl)cc1)c1csc(Nc2ccccc2)n1	i	11µM*	i	?	?	?
O=C(c1ccc(Cl)c(S(=O)(=O)N2CCCC2)c1)N1CCN(c2ccc(F)cc2)CC1	5.8µM*	6%	?	-3%	-19%	-20%
C[C@@H]1CN([C@@H](C)CO)C(=O)CCCn2nncc2CO[C@H]1CN(C)S(=O)(=O)c1cccs1	i	-5%	i	1%	6%	-1%
COc1ccc(S(=O)(=O)N2CCOCC2)cc1NC(=O)CCNC(=O)c1ccc(Cl)cc1	i	9%	i	?	21µM*	10%
SMILES	KB-V1 MDR tox	HepG2 viability	KB-3-1 tox	HT1080 IDH1KD tx	HT1080NT lethal	TGFb SMAD3 inh
CC(NC(=O)COC(=O)c1ccco1)c1ccccc1 (stereo not drawn)	?	-9%	i	-1%	-4%	-4%
CC(=O)Nc1ccc(NC(=O)c2cc(-c3cc(C)cc(C)c3O)n[nH]2)cc1	i	-6%	?	-11%	-7%	-17%
COc1ccc(S(=O)(=O)c2c(Nc3c(C)cccc3C)sc(C(=O)c3ccc(F)cc3)c2N)cc1	?	-3%	5.8µM*	nt	nt	?
COc1ccccc1-c1nc(-c2ccc(C)nc2OC)no1	i	-14%	i	0%	-13%	3%
CCCCNC(=O)CCn1c(=O)c2ccccc2n(Cc2ccc(Cl)cc2)c1=O	15µM*	-24%	i	-1%	-2%	-10%
Cc1onc(-c2c(F)cccc2Cl)c1C(=O)Nc1nccs1	i	-21%	i	-1%	-22%	-5%
O=C(/C=C/c1ccccc1)Oc1cccc2cccnc12	i	4µM*	i	3%	11%	4µM*
Cc1ccccc1C(=O)NC1(C(F)(F)F)N=C(c2ccccc2)N(C2CCCCC2)C1=O (stereo not drawn)	i	0%	i	nt	nt	-2%
Cn1c(=O)[nH]c2cc(-c3noc(-c4ccc(F)cc4)n3)ccc21	i	-13%	i	nt	nt	-10%
Cc1ccc(Cn2c(CN3CCC(C(=O)O)CC3)cc3ccccc32)cc1	nt	-25%	nt	nt	nt	nt
OCCN1CCN(c2ncnc3c2c(-c2ccccc2)cn3-c2ccc(Br)cc2)CC1	?	-1%	i	23µM*	16µM*	1%
COc1ccc(CCNC(=O)CN(C2CCCCC2)S(C)(=O)=O)cc1OC	?	-12%	i	3%	-5%	0%

Bioassay records: PubChem, National Center for Advancing Translational Sciences (NCATS)
